Measurements as given in PubChem BioAssay (NCI).
About 79,000 compounds went through this panel and 15% of them were active in at least one assay; those are over-represented in the sample as a whole. Unmarked numbers belong to inactive results. Activity calls are given as the source filed them. Cut-off read from the data, not from the text of the source: active = growth inhibition above about 70%; inactive = the rest.

Assays:
[1] = NCI Yeast Anticancer Drug Screen. Data for the rad52 strain (AID 147);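 note: 0% = growth of vehicle-treated control cultures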; conditions: S. cerevisiae rad52 mutant growth inhibition, hits give high values
Procedure, shortened: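 Read-out: growth inhibition versus vehicle-treated controls. Cells were a DNA repair-deficient yeast strain treated with compounds.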

[2] = NCI Yeast Anticancer Drug Screen. Data for the wt1 strain (AID 149);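 note: 0% = growth of vehicle-treated wt1 cultures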; conditions: S. cerevisiae wt1 strain (SPY 50644) growth inhibition, hits give high values
Procedure, shortened: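 Readout: yeast growth inhibition, normalised to vehicle controls, in the wt1 strain exposed to test compounds.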

[3] = NCI Yeast Anticancer Drug Screen. Data for the rad50EPP+ strain (AID 151);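 note: 0% = growth of vehicle-treated control cultures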; conditions: S. cerevisiae rad50 mutant strain, hits give high values
Procedure, shortened: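 Growth inhibition read against vehicle controls in rad50EPP+ yeast, a strain altered in DNA damage repair, after compound exposure.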

[4] = NCI Yeast Anticancer Drug Screen. Data for the mgt1 strain (AID 153); conditions: S. cerevisiae mgt1 mutant growth inhibition, hits give high values
Procedure, shortened: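 mgt1 yeast grown with test compound; read-out is growth inhibition versus vehicle-treated cultures.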

[5] = NCI Yeast Anticancer Drug Screen. Data for the rad50 strain (AID 155);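 note: 0% = growth of vehicle-only cultures of the same strain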; conditions: S. cerevisiae rad50 strain growth inhibition, hits give high values
Procedure, shortened: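 Compounds were tested on a yeast strain with an engineered DNA damage repair alteration; the reported value is growth inhibition normalised to vehicle treatment.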

[6] = NCI Yeast Anticancer Drug Screen. Data for the mec2-1 strain (AID 157); conditions: S. cerevisiae mec2-1 strain, hits give high values
Procedure, shortened: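 Yeast mec2-1 mutant treated with compound. Readout: growth inhibition vs vehicle controls.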

[7] = NCI Yeast Anticancer Drug Screen. Data for the rad14 strain (AID 159);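 note: 0% = growth of vehicle-treated control cultures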; conditions: S. cerevisiae rad14 strain growth inhibition, hits give high values
Procedure, shortened: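 Compound-treated yeast with a defined DNA-repair lesion; growth inhibition normalised to vehicle-treated cultures.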

[8] = NCI Yeast Anticancer Drug Screen. Data for the sgs1 mgt1 strain (AID 161);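 note: 0% = growth of cultures given vehicle only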; conditions: S. cerevisiae sgs1 mgt1 strain, hits give high values
Procedure, shortened: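 Read-out: growth inhibition vs vehicle controls. Cells: mutant yeast strain deficient in DNA damage repair.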

[9] = NCI Yeast Anticancer Drug Screen. Data for the CLN2oe strain (AID 163);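 note: 0% = growth of vehicle-only control cultures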; conditions: S. cerevisiae CLN2oe strain, hits give high values
Procedure, shortened: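 Read-out: yeast growth inhibition, expressed relative to vehicle-only controls. The strain bears an engineered cell-cycle alteration.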

[10] = NCI Yeast Anticancer Drug Screen. Data for the cln2 rad14 strain (AID 165);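 note: 0% = growth equal to vehicle treated cultures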; conditions: S. cerevisiae cln2 rad14 strain, hits give high values
Procedure, shortened: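 cln2 rad14 yeast strain; compound exposure; growth inhibition read vs vehicle controls.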

[11] = NCI Yeast Anticancer Drug Screen. Data for the bub3 strain (AID 167); conditions: S. cerevisiae bub3 mutant strain, hits give high values
Procedure, shortened: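 Growth of a checkpoint-deficient yeast mutant is measured after compound exposure. Values represent inhibition relative to vehicle.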

[12] = NCI Yeast Anticancer Drug Screen. Data for the wt2 strain (AID 169);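 note: 0% = growth of vehicle-treated yeast cultures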; conditions: S. cerevisiae wt2 strain growth inhibition, hits give high values
Procedure, shortened: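 Read-out: growth inhibition versus vehicle-treated control cultures after compound exposure of the yeast strain.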

[13] = NCI Yeast Anticancer Drug Screen. Data for the mlh1 strain (AID 171);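 note: 0% = growth of vehicle-treated control cultures of the same strain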; conditions: S. cerevisiae mlh1 strain growth inhibition, hits give high values
Procedure, shortened: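 Read-out: growth inhibition versus vehicle controls. Strain: engineered yeast with a defined DNA repair or cell cycle defect, compound-treated.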

[14] = NCI Yeast Anticancer Drug Screen. Data for the sgs1 strain (AID 173);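 note: 0% = growth of vehicle-only control cultures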; conditions: S. cerevisiae sgs1 mutant, hits give high values
Procedure, shortened: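 Read-out: yeast growth inhibition relative to vehicle controls, following compound exposure of a strain with a defined DNA repair/cell cycle alteration.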

[15] = NCI Yeast Anticancer Drug Screen. Data for the mlh1 rad18 strain (AID 175); conditions: S. cerevisiae mlh1 rad18 strain growth inhibition, hits give high values
Procedure, shortened: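 Yeast w/ defined DNA-repair lesions; compound exposure; growth vs vehicle controls → % inhibition.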

[16] = NCI Yeast Anticancer Drug Screen. Data for the rad18 strain (AID 177); conditions: S. cerevisiae rad18 mutant growth inhibition, hits give high values
Procedure, shortened: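 Readout: growth inhibition vs vehicle controls. Cells: genetically altered yeast strain, DNA repair defect.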

[17] = at 5.0 µM (retest, dose inferred, filed as 0.5)
[18] = at 50.0 µM (retest, dose inferred, filed as 5.0)

For `O=C1CSC(c2cccc(Cl)c2)N1c1ccc(-c2ccc(-n3c(-c4ccccc4)nc4ccccc4c3=O)cc2)cc1` (stereo not drawn), the growth inhibition ([1]; at 1.2 µM) was 1%, the growth inhibition ([1]; at 3.7 µM) was 5% and the growth inhibition ([1]; at 11.0 µM) was 8%. The growth inhibition ([1]; at 33.0 µM) was 7%, the growth inhibition ([1]; at 100.0 µM) was 18% and the growth inhibition ([2]; at 1.2 µM) was 1%. The growth inhibition ([2]; at 3.7 µM) was 1%, the growth inhibition ([2]; at 11.0 µM) was -1% and the growth inhibition ([2]; at 33.0 µM) was -4%. For the same compound, the growth inhibition ([2]; at 100.0 µM) was -3%, the growth inhibition ([3]; at 1.2 µM) was -1% and the growth inhibition ([3]; at 3.7 µM) was 4%. The growth inhibition ([3]; at 11.0 µM) was 8%, the growth inhibition ([3]; at 33.0 µM) was 9% and the growth inhibition ([3]; at 100.0 µM) was -4%. It also gave a growth inhibition ([4]; at 1.2 µM) of 1%, a growth inhibition ([4]; at 3.7 µM) of 2% and a growth inhibition ([4]; at 11.0 µM) of 3%. For the same compound, the growth inhibition ([4]; at 33.0 µM) was 25%, the growth inhibition ([4]; at 100.0 µM) was 60% and the growth inhibition ([5]; at 1.2 µM) was 2%. The growth inhibition ([5]; at 3.7 µM) was 6%, the growth inhibition [5, 17] was -2% and the growth inhibition ([5]; at 11.0 µM) was 7%. It also gave a growth inhibition ([5]; at 33.0 µM) of 15%, a growth inhibition [5, 18] of 61% and a growth inhibition ([5]; at 50.0 µM) of 66.8%. For the same compound, the growth inhibition ([5]; at 100.0 µM) was 22%, the growth inhibition ([6]; at 1.2 µM) was 3% and the growth inhibition ([6]; at 3.7 µM) was 4%. For the same compound, the growth inhibition [6, 17] was -9%, the growth inhibition ([6]; at 11.0 µM) was 6% and the growth inhibition ([6]; at 33.0 µM) was 9%. It also gave a growth inhibition [6, 18] of -26%, a growth inhibition ([6]; at 50.0 µM) of 68.5% and a growth inhibition ([6]; at 100.0 µM) of 16%. It also gave a growth inhibition ([7]; at 1.2 µM) of 7%, a growth inhibition ([7]; at 3.7 µM) of 9% and a growth inhibition ([7]; at 11.0 µM) of 15%. The growth inhibition ([7]; at 33.0 µM) was 32%, the growth inhibition ([7]; at 100.0 µM) was 47% and the growth inhibition [8, 17] was 8%. For the same compound, the growth inhibition [8, 18] was 83% (active), the growth inhibition ([8]; at 50.0 µM) was 43.2% and the growth inhibition ([9]; at 1.2 µM) was 13%. It also gave a growth inhibition ([9]; at 3.7 µM) of 11%, a growth inhibition ([9]; at 11.0 µM) of 15% and a growth inhibition ([9]; at 33.0 µM) of 15%. It also gave a growth inhibition ([9]; at 100.0 µM) of 11%, a growth inhibition [10, 17] of 31% and a growth inhibition [10, 18] of 46%. For the same compound, the growth inhibition ([10]; at 50.0 µM) was 41.6%, the growth inhibition ([11]; at 1.2 µM) was 5% and the growth inhibition ([11]; at 3.7 µM) was 4%. It also gave a growth inhibition [11, 17] of 10%, a growth inhibition ([11]; at 11.0 µM) of 6% and a growth inhibition ([11]; at 33.0 µM) of 8%. For the same compound, the growth inhibition [11, 18] was 85% (active), the growth inhibition ([11]; at 50.0 µM) was 86.8% (active) and the growth inhibition ([11]; at 100.0 µM) was 29%. For the same compound, the growth inhibition ([12]; at 1.2 µM) was 0%, the growth inhibition ([12]; at 3.7 µM) was -2% and the growth inhibition ([12]; at 11.0 µM) was 0%. It also gave a growth inhibition ([12]; at 33.0 µM) of 15%, a growth inhibition ([12]; at 100.0 µM) of 39% and a growth inhibition ([13]; at 1.2 µM) of 1%. For the same compound, the growth inhibition ([13]; at 3.7 µM) was 5%, the growth inhibition ([13]; at 11.0 µM) was 7% and the growth inhibition ([13]; at 33.0 µM) was 24%. It also gave a growth inhibition ([13]; at 100.0 µM) of 42%, a growth inhibition ([14]; at 1.2 µM) of 0% and a growth inhibition ([14]; at 3.7 µM) of 2%. It also gave a growth inhibition ([14]; at 11.0 µM) of 10%, a growth inhibition ([14]; at 33.0 µM) of 39% and a growth inhibition ([14]; at 100.0 µM) of 57%. For the same compound, the growth inhibition [15, 17] was 5%, the growth inhibition [15, 18] was 85% (active) and the growth inhibition ([15]; at 50.0 µM) was 85.1% (active). For the same compound, the growth inhibition ([16]; at 1.2 µM) was 0%, the growth inhibition ([16]; at 3.7 µM) was 3% and the growth inhibition ([16]; at 11.0 µM) was 14%. It also gave a growth inhibition ([16]; at 33.0 µM) of 22% and a growth inhibition ([16]; at 100.0 µM) of 31%.

`COC(=O)C1=C(C(=O)OC)C(C(=O)OC)C(C(=O)OC)C(C(=O)OC)(C(=O)OC)C(C(=O)OC)=C1C(=O)OC` (stereo not drawn) gave a growth inhibition ([1]; at 1.2 µM) of -2%, a growth inhibition ([1]; at 3.7 µM) of -6% and a growth inhibition ([1]; at 11.0 µM) of 5%. The growth inhibition ([1]; at 33.0 µM) was 20%, the growth inhibition ([1]; at 100.0 µM) was 46% and the growth inhibition ([2]; at 1.2 µM) was -11%. For the same compound, the growth inhibition ([2]; at 3.7 µM) was -13%, the growth inhibition ([2]; at 11.0 µM) was -25% and the growth inhibition ([2]; at 33.0 µM) was 1%. The growth inhibition ([2]; at 100.0 µM) was 39%, the growth inhibition ([3]; at 1.2 µM) was -4% and the growth inhibition ([3]; at 3.7 µM) was -4%. For the same compound, the growth inhibition ([3]; at 11.0 µM) was -4%, the growth inhibition ([3]; at 33.0 µM) was 1% and the growth inhibition ([3]; at 100.0 µM) was 27%. For the same compound, the growth inhibition ([4]; at 1.2 µM) was -18%, the growth inhibition ([4]; at 3.7 µM) was -19% and the growth inhibition ([4]; at 11.0 µM) was -17%. For the same compound, the growth inhibition ([4]; at 33.0 µM) was 13%, the growth inhibition ([4]; at 100.0 µM) was 62% and the growth inhibition ([5]; at 1.2 µM) was -10%. The growth inhibition ([5]; at 3.7 µM) was -14%, the growth inhibition [5, 17] was 25% and the growth inhibition ([5]; at 11.0 µM) was 7%. For the same compound, the growth inhibition ([5]; at 33.0 µM) was 25%, the growth inhibition [5, 18] was 93% (active) and the growth inhibition ([5]; at 50.0 µM) was 77.9% (active). The growth inhibition ([5]; at 100.0 µM) was 62%, the growth inhibition ([6]; at 1.2 µM) was -13% and the growth inhibition ([6]; at 3.7 µM) was -14%. It also gave a growth inhibition [6, 17] of 20%, a growth inhibition ([6]; at 11.0 µM) of 1% and a growth inhibition ([6]; at 33.0 µM) of 16%. The growth inhibition [6, 18] was 94% (active), the growth inhibition ([6]; at 50.0 µM) was 60.5% and the growth inhibition ([6]; at 100.0 µM) was 55%. For the same compound, the growth inhibition ([7]; at 1.2 µM) was -16%, the growth inhibition ([7]; at 3.7 µM) was -20% and the growth inhibition ([7]; at 11.0 µM) was -11%. For the same compound, the growth inhibition ([7]; at 33.0 µM) was 14%, the growth inhibition ([7]; at 100.0 µM) was 73% (active) and the growth inhibition [8, 17] was 96% (active). For the same compound, the growth inhibition [8, 18] was 99% (active), the growth inhibition ([8]; at 50.0 µM) was 80.1% (active) and the growth inhibition ([9]; at 1.2 µM) was -11%. The growth inhibition ([9]; at 3.7 µM) was -21%, the growth inhibition ([9]; at 11.0 µM) was -26% and the growth inhibition ([9]; at 33.0 µM) was -7%. The growth inhibition ([9]; at 100.0 µM) was -1%, the growth inhibition [10, 17] was 88% (active) and the growth inhibition [10, 18] was 97% (active). The growth inhibition ([10]; at 50.0 µM) was 33%, the growth inhibition ([11]; at 1.2 µM) was -13% and the growth inhibition ([11]; at 3.7 µM) was -13%. The growth inhibition [11, 17] was 95% (active), the growth inhibition ([11]; at 11.0 µM) was -22% and the growth inhibition ([11]; at 33.0 µM) was 18%. For the same compound, the growth inhibition [11, 18] was 99% (active), the growth inhibition ([11]; at 50.0 µM) was 54.5% and the growth inhibition ([11]; at 100.0 µM) was 35%.
